Compound activity: PubChem BioAssay, National Center for Advancing Translational Sciences (NCATS)
HCMV antiviral: qHTS Assay for inhibitors of the human cytomegalovirus (HCMV). AID 1259415, 2018. activity change, negative = inhibition, % at 57.5 µM. 4.5% of 410,000 active. HFF cells, HCMV-luciferase reporter, 72 h; active compounds read low; in the data active = activity change below about -60%; inconclusive = no clear call, values can overlap the other calls; inactive = above about -39%
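HFF cells seeded 16 h at 37C, treated with compounds, infected with luciferase-reporter HCMV at MOI 1 PFU/cell; luciferase read at 72 h post infection, normalized to buffer-only and Salinomycin controls.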
Pf growth 96h: Primary qHTS for delayed death inhibitors of the malarial parasite plastid, 96 hour incubation; P. falciparum luciferase reporter growth, 96 h; Potency, µM (highest dose often 28.7 µM), inactives show top-dose activity change, negative = inhibition, actives largely listed as inhibitors; AID 504834, 2011; 6.9% of 320,000 active; also: potency is read from the fitted curve at half-maximal effect
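Plates of compound plus infected erythrocytes (2% hematocrit, 0.05% parasitemia final) incubate 96 hours, 37 C, 5% CO2. Detection reagent added; reduced luminescence from the parasites' luciferase reporter flags inhibition.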
Sm TGR block: qHTS Assay for the Inhibitors of Schistosoma Mansoni Peroxiredoxins; 3% of 360,000 active; Schistosoma mansoni thioredoxin glutathione reductase (TGR), Q962Y6; purified TGR, DTNB reduction, TNB absorbance 405 nm; Potency, µM (titrated, usually from 114 µM), inactives show top-dose activity change, negative = inhibition, actives largely listed as inhibitors; also: potency is read from the fitted curve at half-maximal effect; nearly all actives have a fitted effect of over 60% in size
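TGR 20 nM + NADPH 100 uM (dispensed conc.), cpd preinc 15 min RT; start with NADPH (500 uM addition) then DTNB (15 mM addition). Kinetic TNB absorbance, 405 nm filter. Four-parameter Hill fit across titration.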
Giardia FBPA inh: qHTS Assay for Inhibitors of Fructose-1,6-bisphosphate Aldolase from Giardia Lamblia; Potency, µM (titrated, usually from 59.6 µM), without a hit: top-dose activity, negative = inhibition, actives largely listed as inhibitors; A8B2U2; purified Giardia FBPA; 0.71% of 290,000 active; AID 2451, 2010; also: potency is read from the fitted curve at half-maximal effect; nearly all actives have a fitted effect of over 55% in size
Target sequence (A8B2U2 whole entry, looked up): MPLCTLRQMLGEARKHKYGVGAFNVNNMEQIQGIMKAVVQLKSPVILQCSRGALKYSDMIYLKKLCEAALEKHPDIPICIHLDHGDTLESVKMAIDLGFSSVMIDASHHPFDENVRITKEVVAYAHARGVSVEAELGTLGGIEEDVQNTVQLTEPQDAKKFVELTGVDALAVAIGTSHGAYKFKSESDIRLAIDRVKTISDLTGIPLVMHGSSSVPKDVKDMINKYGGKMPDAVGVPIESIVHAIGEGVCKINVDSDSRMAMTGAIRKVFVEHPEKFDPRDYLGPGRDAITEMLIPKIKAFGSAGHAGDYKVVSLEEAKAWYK
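40 nM FBPA preincubated 10 min at RT with compound (up to 57.5 uM final), then substrate plus GAPDH/TPI/NAD/arsenate coupling and diaphorase/resazurin added. Fluorescence read after 20 min at RT, 525/598 nm.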
Pf growth 48h: Primary qHTS for delayed death inhibitors of the malarial parasite plastid, 48 hour incubation. 5.9% of 310,000 active. AID 504832, 2011. Potency, µM (top dose mostly 28.7 µM), for inactives: top-dose activity change, negative = inhibition, hits mostly inhibitors. P. falciparum luciferase growth in erythrocytes, 48 h; also: potency is read from the fitted curve at half-maximal effect
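Read-out is firefly luciferase luminescence from an integrated reporter in P. falciparum, so falling signal marks reduced parasite growth. Infected erythrocytes were at 2% hematocrit and 0.1% parasitemia (final) in Albumax-supplemented RPMI 1640.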
Numbers without * were called inactive; ? = inconclusive; . = not tested or not shown; + = active, no number; [ ] = dose if it differs, or a comment. Hits are enriched below; roughly 14% of the tested compounds scored in any of these assays. Unless noted, calls follow the shape of the dose curve; as a rule, active = well fitted curve in the direction sought with a large enough effect; inconclusive = small, poorly fitted or top-dose-only effect, or another doubt; inactive = no such curve, though single readings can be large; an effect the other way counts as inactive or inconclusive. % is scaled to controls: 0 for no effect and ±100 for the full control effect.

SMILES | HCMV antiviral | Pf growth 96h | Sm TGR block | Giardia FBPA inh | Pf growth 48h
COc1ccccc1NS(=O)(=O)c1cccc(NC(=O)NCCCl)c1 | 10 | 12µM* | -7% | -20% | 0%
O=S(=O)(Nc1ccccn1)c1ccc(Cl)c2ccccc12 | -40 | 88% | 2% | 1% | 25%
O=C(Nc1cccc(C(=O)O)c1)/C(=C\c1ccco1)NC(=O)c1ccc(Br)o1 | -9 | 83% | 50µM* | -5% | 24%
CCc1cccc(C)c1NC(=O)c1cccc(C(=O)Nc2c(C)cccc2CC)c1 | -16 | . | 1% | . | .
CCN1CCN(c2cc(C)c3cc(NC(=S)N(CC)CC)ccc3n2)CC1 | -29 | 66% | -10% | -6% | 13µM*
COc1ccc(/C=C2\SC(=O)N(CCCC(=O)Nc3cc(Cl)ccc3C(=O)O)C2=O)cc1 | -93* | . | . | . | .
COc1ccc(Nc2cc3c(cn2)ncn3Cc2ccccc2)cn1 | 8 | . | . | . | .
CN(C)CCN(Cc1ccc(Cl)cc1)c1ccccn1 | -62* | ? | -7% | -7% | ?
Cc1ccc(C)c(NC(=O)CSc2nc(=O)n(CCN(C)C)c3c2CCC3)c1 | -4 | . | -2% | . | .
CCc1cc(=O)oc2c3c(cc(OCC(=O)NCCCOC)c12)OC(C)(C)CC3 | -69* | 0% | -7% | -1% | 0%
COc1ccc(C(=O)C2CN(C)CC2c2ccc(Cl)cc2)cc1 (stereo not drawn) | -2 | -10% | . | -5% | -12%
CCOc1cc(C2C3=C(CCCC3=O)N(C)C3=C2C(=O)CCC3)cc(Cl)c1O | -11 | 13% | 35µM* | -25% | ?
O=C1CC(SCc2nc3ccccc3[nH]2)C(=O)N1c1cccc(F)c1 (stereo not drawn) | -25 | 0% | ? | -19% | 5%
CCOc1ccc2c(c1)C(c1ccc(C)o1)=NNC(c1ccncc1)=N2 | 5 | 3% | 0% | -16% | 1.5µM*
CC(C)(C)c1ccc(C(=O)N2CCC(=O)N(C(COCc3ccccc3)Cc3ccccc3)CC2)cc1 (stereo not drawn) | 37 | 12µM* | -12% | -7% | 9.3µM*
Cc1cccc(N2C(=O)NC(=O)/C(=C\C=C\c3ccco3)C2=O)c1 | 0 | 34% | ? | -10% | 6%
CCOc1ccccc1NC(=O)Cn1c(=O)n(Cc2ccccc2)c(=O)c2cccnc21 | 9 | . | -3% | . | .
O=C(N[C@H]1CC[C@@]23CCCN2C(=O)CCC[C@H]3[C@H]1Cc1ccccc1)c1cccnc1 | -11 | . | . | . | .
COc1ccc(Cl)cc1S(=O)(=O)NC(C)c1cnn(-c2ccccn2)c1C (stereo not drawn) | -21 | . | . | . | .
O=C(NCCc1c[nH]c2ccccc12)c1cc(S(=O)(=O)N2CCCCC2)ccc1N1CCOCC1 | -13 | 66% | -2% | 1% | 7.4µM*
CC(=O)c1ccc(OCCOc2ccc(C#N)cc2)cc1 | -11 | -1% | -30% | 2% | 63%
CC1=C(C(=O)Nc2ccccc2C(=O)NCCCOC(C)C)SCCO1 | -26 | 4.1µM* | 23% | 8% | 0%
NC(=O)C1CCN(c2oc(/C=C/c3ccccc3)nc2S(=O)(=O)c2ccccc2)CC1 | -39 | ? | ? | -3% | ?
COc1cccc(-c2nc(NCc3cccs3)c3ccccc3n2)c1 | . | . | . | 13% | .
Cc1ccc(CSCCC(=O)NCc2ccc(F)cc2Cl)cc1 | -32 | . | ? | . | .
SMILES | HCMV antiviral | Pf growth 96h | Sm TGR block | Giardia FBPA inh | Pf growth 48h
O=C(Cc1ccc(-c2ccccc2)cc1)NCCS(=O)(=O)N1CCN(c2ccccc2F)CC1 | 32 | . | 0% | . | .
Cc1ccccc1Nc1cc(C(=O)NC2CCC(C)CC2)c2ccccc2n1 (stereo not drawn) | -78* | . | 11% | . | .
Cc1ccc(CNc2ccc([N+](=O)[O-])cc2C(N)=O)cc1 | 70 | 27% | -11% | . | 64%
CCOC(=O)C1=C(CSCc2ccccc2)NC(=O)NC1c1cc(C)ccc1C (stereo not drawn) | 0 | . | 2% | -2% | 13µM*
CN1CCN(CCCN2c3ccccc3Sc3ccc(S(=O)(=O)N(C)C)cc32)CC1 | -24 | 3.6µM* | -21% | -4%[21.7 µM] | 13µM*
O=S(=O)(c1ccccc1)c1nc(Nc2cccc(O)c2)sc1Cl | -67* | -29% | ? | 0%[12.9 µM] | 2%
CCc1ccc(Cn2nnc(C(=O)Nc3ccc(C)cc3)c2N)cc1 | 11 | . | 20% | . | .
CC(=O)C1=C(C)NC(SCc2cccc3ccccc23)=C(C#N)C1c1ccco1 (stereo not drawn) | ? | 2.9µM* | -17% | -10% | 10µM*
COc1cc(CN2C[C@@H](CO)O[C@@H](n3cnc4c(NC5CCC5)ncnc43)C2)cc(OC)c1OC | 34 | . | . | . | .
COc1ccc(CCN2Cc3c(N)cccc3C2=O)cc1OC | 18 | -18% | -3% | 16% | .
CC(=O)Nc1cccc(C(=O)N/N=C/c2c[nH]c3ccccc23)c1 | 21 | 2.3µM* | 5% | 5% | 25%
O=C1Nc2ccccc2-n2nnnc2C1N1CCN(CCN2CCOCC2)CC1 (stereo not drawn) | 39 | . | . | . | .
CN1CCN(CCCNC(=O)c2ccc(/C=C3\Sc4ccccc4N(Cc4ccccc4F)C3=O)cc2)CC1 | -63* | -4% | 2% | 13% | ?
CCCCCn1c(=O)[nH]c2cc(C(=O)N3CCN(Cc4ccc5c(c4)OCO5)CC3)ccc2c1=O | -76* | -4% | -3% | 0% | -1%
OCCC1CN(C/C=C/c2ccco2)CCN1Cc1ccccc1 (stereo not drawn) | 22 | ? | 20µM* | -10% | ?
COc1ccc(NC(=S)N2CCN(S(=O)(=O)c3ccc(C)cc3)CC2)cc1 | -61* | -26% | -10% | -8% | ?
COC(=O)Oc1ccc(/C=N/NC(=O)CSCc2ccc(Cl)cc2)cc1OC | -60* | 97% | -7% | 3% | 15%
CCOC(=O)C1=C(O)/C(=C\c2cccc(OC)c2)N=C1C | 34 | ? | 1% | 0% | ?
CCCCCCCn1c2c(c(=N)c3ccccc31)CCC2 | -79* | 21% | 8% | -4% | 0.93µM*
COC(=O)c1ccsc1NC(=O)CCS(=O)(=O)c1ccc(Cl)cc1 | -10 | 8% | ? | . | -17%
COc1ccc(C)cc1NS(=O)(=O)c1ccc2c(c1)n(C)c(=O)n2C | -6 | 5.9µM* | 4% | 5% | -9%
COCCn1c(C)cc(O)c(C(c2ccccc2F)N2CCN(c3ccccc3)CC2)c1=O (stereo not drawn) | -11 | . | 4.5µM* | . | .
